Inconclusive results are not listed. A call without a number means that no potency is given here. Active and inactive are the calls of the source. Calls come from the whole dose curve; as a rule, active = well fitted inhibition curve with a large enough effect; inconclusive = small, poorly fitted or top-dose-only effect; inactive = flat fitted curve, though single readings scatter.

Lysosomal acid glucosylceramidase (Homo sapiens), sequence (P04062 whole entry N409S): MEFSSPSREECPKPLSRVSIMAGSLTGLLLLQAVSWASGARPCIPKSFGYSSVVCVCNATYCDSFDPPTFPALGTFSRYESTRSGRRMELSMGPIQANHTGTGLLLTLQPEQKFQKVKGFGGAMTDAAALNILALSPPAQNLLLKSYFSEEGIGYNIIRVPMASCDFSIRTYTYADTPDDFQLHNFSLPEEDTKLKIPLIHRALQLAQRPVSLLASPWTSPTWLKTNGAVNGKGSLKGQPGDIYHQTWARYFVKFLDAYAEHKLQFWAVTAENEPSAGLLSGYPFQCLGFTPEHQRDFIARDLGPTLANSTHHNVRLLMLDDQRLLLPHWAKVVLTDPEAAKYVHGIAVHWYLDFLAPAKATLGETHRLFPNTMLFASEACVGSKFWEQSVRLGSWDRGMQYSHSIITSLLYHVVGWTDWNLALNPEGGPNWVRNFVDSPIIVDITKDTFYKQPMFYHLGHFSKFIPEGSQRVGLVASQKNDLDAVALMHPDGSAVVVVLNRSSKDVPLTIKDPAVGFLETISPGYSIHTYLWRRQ

For the experiment, the target named is Lysosomal acid glucosylceramidase (Homo sapiens) (UniProt P04062). Briefly: qHTS Assay for Inhibitors and Activators of N370S glucocerebrosidase as a Potential Chaperone Treatment of Gaucher Disease: Activity in N370S Spleen Homogenate Using a Red Fluorescent Substrate. Conditions: red fluorogenic substrate; series mostly up to 49.6 µM. From the text:
NIH Chemical Genomics Center [NCGC]
NIH Molecular Libraries Probe Production Centers Network [MLPCN]
Assay Submitter (PI): Wei Zheng
Glucocerebrosidase (GC) catalyzes the hydrolysis of beta-glucocerebroside to glucose and ceramide in lysosomes. Mutations in the glucocerebrosidase gene result in Gaucher disease, an autosomal recessive lysosomal storage disorder. Many of the mutations encountered in patients with Gaucher disease are missense alterations that may cause misfolding, decreased stability and/or mistrafficking of this lysosomal protein. […] These inhibitors include iminosugar analogs and three non-iminosugar inhibitors identified from a previous HTS of 62,000 compounds with the wild type recombinant enzyme. However, the enhancement of enzyme activity by the chaperone action of an enzyme inhibitor must be balanced against the direct inhibition of the enzyme. An enzyme activator could also function as a chaperone by binding to the enzyme and helping to correct its misfolding and mistrafficking. While activators for GC have not yet been identified, they may have better therapeutic potential than inhibitors. Therefore the discovery and development of chemical activators may provide a new strategy for the chaperone therapy.
We have optimized a new assay using N370S mutant GC derived from the spleen of a Gaucher patient. […] In addition, the MLPCN compound library has expanded, which increases the chance of finding new and better probes.
This confirmation assay tests for compound activity in spleen homogenate from a patient homozygous for the N370S mutation using an alternate resorufin-based substrate.
NCGC Assay Protocol Summary:
This is a fluorogenic enzyme assay with resorufin-beta-D-glucopyranoside as the substrate and mutant N370S glucocerebrosidase from human spleen homogenate as the enzyme preparation. Upon the hydrolysis of this fluorogenic substrate, the resulting product, […] which can be detected by a standard fluorescence plate reader. Data were normalized to the controls for basal activity (without enzyme) and 100% activity (with enzyme). The AC50 values were determined from concentration-response data modeled with the standard Hill equation.
Assay buffer: 50 mM citric acid (titrated with potassium phosphate to pH 5.0), 100 mM potassium chloride, 10 mM sodium chloride, 1 mM magnesium chloride, 0.01% Tween-20.
1536-well assay protocol:
(1) Add 2 ul/well of spleen homogenate (27 ug final)
(2) Add 23 nL compounds in DMSO solution. The final titration was 0.5 nM to 58 uM.
(3) Add 2 ul of substrate (1 mM final)
(4) Incubate at 37C for 40 min.
(5) Add 2 ul stop solution (1M NaOH and 1M Glycine mixture, pH 10)
(6) Detect the assay plate in a ViewLux plate reader (PerkinElmer) with Ex=365 nm and Em=440nm.
Keywords: Glucocerebrosidase, beta-glucosidase, Gaucher Disease, pharmacological chaperone, chaperone therapy, high throughput screening, glucocerebrosidase inhibitor, MLSMR, MLSCN, NIH Roadmap, qHTS and NCGC
On to `CC(=O)Nc1ccc(NC(=O)COc2ccccc2C(=O)Nc2cccc(Cl)c2Cl)cc1`, for which the Potency entry was “inactive”.
In the case of `OCCNc1nc(Nc2ccc(Cl)cc2)nc(N2CCCC2)n1` it was 35.5 µM (active).
As for `Cc1cc(C)cc(N(CC(=O)NC2CCCCCC2)S(=O)(=O)c2c(C)[nH]c(=O)[nH]c2=O)c1`, the Potency is 0.794 µM (active).
Turning to `CCN(CC)c1cc(C)c2cc(NC(=O)C3CCC(C)CC3)ccc2n1` (stereo not given), the Potency was 28.2 µM (active).
As to `Cc1ccc(C)c(N2CCN(C(=O)CCC(=O)Nc3ccc4nc(N5CCOCC5)cc(C)c4c3)CC2)c1`, the Potency was 15.8 µM (active).
In the case of `CCc1ccc(NC(=O)c2cnn3c(C(F)F)cc(C)nc23)cc1` it was “inactive”; in that of `COc1cccc(NC(=O)CSc2nc3ccccc3c(=O)n2Cc2cccs2)c1`, “inactive”.
For the molecule `Nc1nc(-c2ccccc2)c(N=Nc2ccc(Cl)cc2)s1`, the Potency result was “inactive”.
As to `CCCCNC(=O)c1ccc(NS(=O)(=O)c2ccccc2)cc1`, the Potency entry was “inactive”.
The result for `O=C(COc1ccccc1C(=O)c1cnn(-c2ccccc2)c1)Nc1ccccc1` reads “inactive”.
In the case of `Cc1cc(N2CCN(c3ncccn3)CC2)nc2ccc(NC(=O)C3CCC(C)CC3)cc12` (stereo not given) it was 5.01 µM (active); in that of `Cc1cccc(/C=N/NC(=O)NC23CC4CC(CC(C4)C2)C3)n1`, “inactive”; in that of `Cc1cc(N2CCOCC2)nc2ccc(NC(=O)CCC(=O)NC3CCCCC3)cc12`, “inactive”.
In the case of `COc1ccc(Nc2nc(-c3cccs3)nc3ccccc23)cc1` it was 2.51 µM (active); in that of `CCC(C)c1ccc(NC(=O)c2cnn3c(C(F)F)cc(C)nc23)cc1` (stereo not given), “inactive”; in that of `N=c1c2c(-c3ccccc3)c(-c3ccccc3)n(Cc3ccco3)c2ncn1CCCn1ccnc1`, 7.94 µM (active).
Turning to `CCN(CC)c1ccc(C(=O)Nc2ccc3nc(N4CCOCC4)cc(C)c3c2)cc1`, the Potency was 15.8 µM (active).
As for `COc1cccc(NC(=S)N(CCCN2CCOCC2)Cc2cn(C)c3ccccc23)c1`, the Potency is 4.47 µM (active).
The result for `c1ccc2c(NCC3CCCO3)nc(N3CCOCC3)nc2c1` (stereo not given) reads “inactive”; that for `CC1(C)CC(=O)C2=C(C1)c1c(ccc3ccccc13)NC2c1ccc(Br)o1` (stereo not given), “inactive”; that for `CCCC1CCC(C(=O)Nc2ccc3nc(N4CCOCC4)cc(C)c3c2)CC1` (stereo not given), 0.562 µM (active).
In the case of `O=C(Nc1ccccc1)c1ccc(NS(=O)(=O)c2ccccc2)cc1`, the Potency result was “inactive”.
Consider `Clc1ccccc1-c1nccc(NCc2ccccc2)n1`, for which the Potency was 3.55 µM (active).
As to `Cc1cc(N2CCOCC2)nc2ccc(NC(=O)CCC3CCCC3)cc12`, the Potency was 15.8 µM (active).
The result for `Cc1cc(C)n2ncc(C(=O)Nc3cccc(O)c3)c2n1` reads “inactive”.
Consider `Cc1cc(N2CCC(C)CC2)nc2ccc(NC(=O)C3CCC(C)CC3)cc12` (stereo not given), for which the Potency is 11.2 µM (active).
The result for `Cc1cc(C)n2ncc(C(=O)Nc3ccc(Cl)c(Cl)c3)c2n1` reads “inactive”; that for `O=C(Nc1cnn(Cc2ccc(F)cc2)c1)c1cnn2c(C(F)F)cc(-c3ccccc3)nc12`, “inactive”.
The result for `O=C(COc1ccccc1[N+](=O)[O-])Nc1ccc(Br)cc1` reads “inactive”; that for `N#Cc1ccccc1Sc1ccccc1C(=O)OCC(=O)NC12CC3CC(CC(C3)C1)C2`, “inactive”.
In the case of `CSc1ccc(NC(=O)Nc2cc(C)ccn2)cc1`, the Potency entry was “inactive”.
The result for `COc1ccccc1OCC(=O)Nc1oc(-c2ccccc2)c(-c2ccccc2)c1C#N` reads “inactive”; that for `CCOc1ccc(N(CC(=O)NC2CCCCCC2)S(=O)(=O)c2c(C)[nH]c(=O)[nH]c2=O)cc1`, 2.82 µM (active); that for `COc1cc(OC)cc(C(=O)N[C@H](C(=O)OCC(=O)Nc2cccc(F)c2)C(C)C)c1`, “inactive”.
With `CC(C)(C)C(=O)OCCNc1nc(-c2ccccc2)nc2ccccc12`, the Potency is 3.98 µM (active).
Consider `CCC(C)NC(=O)COC(=O)c1ccccc1OCC(=O)Nc1ccc(Br)cc1` (stereo not given), for which the Potency entry was “inactive”.
The result for `S=C(NCCCc1cnc[nH]1)NCCCN(Cc1ccc(Cl)c(Cl)c1)c1ccc(Br)cn1` reads 2.24 µM (active); that for `COc1ccccc1C(=O)COC(=O)c1ccccc1OCC(=O)Nc1ccc(SC(F)F)cc1`, “inactive”.
As for `CCOc1ccc(N(CC(=O)Nc2ccc(C)cc2)S(=O)(=O)c2c(C)[nH]c(=O)[nH]c2=O)cc1`, the Potency is 12.6 µM (active).
The result for `COc1cc(OC)c2c(N)c(C#N)c(C(F)(F)C(F)(F)F)nc2c1` reads “inactive”.
